The source made the active and inactive calls.
Columns and labels:
[1] = system: Plasmodium falciparum Sir2 (PF13_0152, Sir2A); assay: pfSir2 binders on small-molecule microarrays, primary screen, biochemical, small-molecule microarray, 635 nm fluorescence (AID 1098); details: small-molecule microarray binding, fluorescence 635 nm; higher = more signal;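 note: score merges spot fluorescence intensity with its signal-to-noise ratio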
[2] = small-molecule microarray binders of probe aDKK1, primary screen, biochemical, biotinylated probe, 635/667 nm fluorescence (AID 1099); details: higher = more signal;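 note: score merges 667nm spot fluorescence with signal to noise across triplicate slides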
[3] = small-molecule microarray binders of probe aCHRDL2, primary screen, biochemical, biotinylated probe, 635/667 nm fluorescence (AID 1100); details: higher = more signal
[4] = splicing luciferase reporter signal modulators, primary screen, spliceosome inhibition project, cell-based, HEK293, splice +/- reporter (AID 1101); details: luminescence, 24 h, higher = more signal, called active from +8 up or from −8 down;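 note: HEK293 cells carrying a splicing-competent luciferase reporter gene; test concentration not given here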
[5] = biological target: Fibroblast growth factor 10 (Homo sapiens) (UniProt O15520); assay: FGF10 binders on small-molecule microarrays, primary screen, biochemical, small-molecule microarray, 635 nm fluorescence (AID 1102); details: FGF10 binding, fluorescence 635 nm, higher = more signal
Sequence of Fibroblast growth factor 10 (Homo sapiens) (O15520 whole entry, looked up): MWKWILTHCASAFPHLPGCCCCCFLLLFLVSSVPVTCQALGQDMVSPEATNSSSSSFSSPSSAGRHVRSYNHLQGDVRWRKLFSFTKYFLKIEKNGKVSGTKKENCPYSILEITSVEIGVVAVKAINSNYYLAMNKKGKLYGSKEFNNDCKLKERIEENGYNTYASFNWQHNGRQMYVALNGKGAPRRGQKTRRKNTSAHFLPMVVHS

[6] = system: glycogen synthase kinase-3 (GSK3A per assay name; protocol says GSK3B); assay: GSK3 binders on small-molecule microarrays, primary screen, biochemical, small-molecule microarray, 635 nm fluorescence, GSK3A (AID 1103); details: small-molecule microarray binding, fluorescence 635 nm; higher = more signal; note: the record names both GSK3A and GSK3B
[7] = biological target: Epidermal growth factor receptor (Homo sapiens) (UniProt P00533); assay: EGFR binders on small-molecule microarrays, primary screen, biochemical, small-molecule microarray, 635 nm fluorescence (AID 1104); details: EGFR binding, higher = more signal;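 note: score merges 667 nm emission intensity with spot signal to noise over triplicate slides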
Sequence of Epidermal growth factor receptor (Homo sapiens) (P00533 whole entry, looked up): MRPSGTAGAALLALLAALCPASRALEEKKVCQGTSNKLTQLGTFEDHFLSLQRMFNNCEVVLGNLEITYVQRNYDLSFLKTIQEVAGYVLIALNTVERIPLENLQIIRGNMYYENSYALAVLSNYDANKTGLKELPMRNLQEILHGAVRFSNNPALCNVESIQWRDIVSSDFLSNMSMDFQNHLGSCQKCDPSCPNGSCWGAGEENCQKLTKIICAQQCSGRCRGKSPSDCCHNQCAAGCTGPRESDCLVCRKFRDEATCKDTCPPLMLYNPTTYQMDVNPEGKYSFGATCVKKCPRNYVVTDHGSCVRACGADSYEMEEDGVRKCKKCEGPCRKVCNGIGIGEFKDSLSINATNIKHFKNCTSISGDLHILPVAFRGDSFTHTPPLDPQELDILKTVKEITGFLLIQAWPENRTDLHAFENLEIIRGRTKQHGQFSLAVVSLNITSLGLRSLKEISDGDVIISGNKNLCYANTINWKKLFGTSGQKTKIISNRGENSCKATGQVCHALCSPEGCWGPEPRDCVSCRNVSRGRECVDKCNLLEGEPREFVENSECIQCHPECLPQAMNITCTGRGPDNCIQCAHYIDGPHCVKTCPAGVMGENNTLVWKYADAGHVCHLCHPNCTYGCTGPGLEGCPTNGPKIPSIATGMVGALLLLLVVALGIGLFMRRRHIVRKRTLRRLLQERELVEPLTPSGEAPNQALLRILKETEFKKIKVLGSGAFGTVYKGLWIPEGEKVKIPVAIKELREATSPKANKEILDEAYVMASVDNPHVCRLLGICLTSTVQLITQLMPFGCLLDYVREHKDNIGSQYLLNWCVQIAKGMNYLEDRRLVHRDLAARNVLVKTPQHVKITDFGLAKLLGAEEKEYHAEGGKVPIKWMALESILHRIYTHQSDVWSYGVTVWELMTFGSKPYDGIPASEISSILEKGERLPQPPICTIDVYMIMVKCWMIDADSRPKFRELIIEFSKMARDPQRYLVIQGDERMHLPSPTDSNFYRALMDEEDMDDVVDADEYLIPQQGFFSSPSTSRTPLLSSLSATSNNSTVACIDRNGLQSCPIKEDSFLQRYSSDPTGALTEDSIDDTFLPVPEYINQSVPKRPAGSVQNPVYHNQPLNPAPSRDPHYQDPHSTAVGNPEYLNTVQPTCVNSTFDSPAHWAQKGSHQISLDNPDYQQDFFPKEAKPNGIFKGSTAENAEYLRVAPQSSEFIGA

[8] = biological target: Follistatin-related protein 3 (Homo sapiens) (UniProt O95633); assay: FSTL3 binders on small-molecule microarrays, primary screen, biochemical, small-molecule microarray, 635 nm fluorescence (AID 1105); details: FSTL3 binding, higher = more signal;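 note: score merges emission near 667 nm and signal to noise per printed spot across three slides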
Sequence of Follistatin-related protein 3 (Homo sapiens) (O95633 whole entry, looked up): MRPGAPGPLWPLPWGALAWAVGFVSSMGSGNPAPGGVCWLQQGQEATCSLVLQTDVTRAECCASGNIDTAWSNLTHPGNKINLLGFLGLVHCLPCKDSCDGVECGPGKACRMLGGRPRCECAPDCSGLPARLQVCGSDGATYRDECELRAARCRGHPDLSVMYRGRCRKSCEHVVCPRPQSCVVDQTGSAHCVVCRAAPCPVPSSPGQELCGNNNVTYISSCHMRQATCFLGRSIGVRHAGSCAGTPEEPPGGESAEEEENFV

[9] = biological target: Dickkopf-related protein 1 (Homo sapiens) (UniProt O94907); assay: DKK1 binders on small-molecule microarrays, primary screen, biochemical, small-molecule microarray, 635 nm fluorescence scan (AID 1106); details: DKK1 binding, higher = more signal;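 note: score merges emission near 667 nm with signal to noise over three replicate slides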
Sequence of Dickkopf-related protein 1 (Homo sapiens) (O94907 whole entry, looked up): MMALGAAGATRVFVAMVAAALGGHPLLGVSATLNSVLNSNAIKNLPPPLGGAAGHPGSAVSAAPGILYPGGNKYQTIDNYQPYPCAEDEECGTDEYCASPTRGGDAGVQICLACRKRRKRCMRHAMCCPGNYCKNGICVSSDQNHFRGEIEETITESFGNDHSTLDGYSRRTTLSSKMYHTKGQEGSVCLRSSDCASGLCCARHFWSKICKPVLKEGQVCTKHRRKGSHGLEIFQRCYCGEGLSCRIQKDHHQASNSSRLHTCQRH

[10] = system: Inhibin beta A chain (activin A); assay: INHBA (activin A) binders on microarrays, primary screen, biochemical, small-molecule microarray, 635 nm fluorescence scan (AID 1107); details: small-molecule microarray binding, higher = more signal;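 note: mouse activin A protein probed at 4.33 µg/mL on printed slides; score merges bound-protein fluorescence near 667 nm with spot signal-to-noise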
[11] = system: Human papillomavirus type 1a protein E7 (residues 44-93); assay: HPV1a E7 fragment binders on microarrays, primary screen, biochemical, small-molecule microarray, residues 44-93, 635 nm fluorescence (AID 1108); details: small-molecule microarray binding, fluorescence 635 nm; higher = more signal;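 note: E7 fragment applied at 1 µg/mL in TBST for 1 h at 4 C; score combines spot fluorescence with its signal to noise ratio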
[12] = modulators of HCV replicon luciferase signal, primary screen, HCV replication inhibitor project, Huh7 cells, luciferase reporter (AID 1109); details: 48 h, higher = more signal;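 note: huh7 hepatoma cells harbouring a luciferase neomycin HCV replicon reporter; luciferase luminescence as measure of HCV replicon replication; test concentration not given here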
[13] = biological target: Left-right determination factor 2 (Homo sapiens) (UniProt O00292); assay: LEFTY2 binders on small-molecule microarrays, primary screen, biochemical, small-molecule microarray, 635 nm fluorescence scan (AID 1110); details: LEFTY2 binding, higher = more signal
Sequence of Left-right determination factor 2 (Homo sapiens) (O00292 whole entry, looked up): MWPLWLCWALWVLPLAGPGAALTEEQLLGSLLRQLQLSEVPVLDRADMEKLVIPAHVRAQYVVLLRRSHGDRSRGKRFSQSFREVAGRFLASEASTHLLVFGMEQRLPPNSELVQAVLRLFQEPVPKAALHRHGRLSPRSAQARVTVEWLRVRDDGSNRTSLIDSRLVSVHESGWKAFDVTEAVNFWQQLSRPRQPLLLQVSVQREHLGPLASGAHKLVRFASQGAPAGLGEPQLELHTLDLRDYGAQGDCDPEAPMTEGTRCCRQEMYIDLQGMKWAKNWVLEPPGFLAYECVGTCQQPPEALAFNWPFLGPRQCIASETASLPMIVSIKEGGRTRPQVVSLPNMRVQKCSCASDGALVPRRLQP

[14] = biological target: Calmodulin-1 (Homo sapiens) (UniProt P0DP23); assay: CALM1 binders on microarrays, EGTA buffer, profiling panel, biochemical, small-molecule microarray, Cy5-labelled CALM1 (AID 1111); details: Cy5-CALM1 binding fluorescence, higher = more signal;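 note: labelled calmodulin applied in Tris saline Tween buffer holding calcium plus EGTA and DTT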
[15] = biological target: Calmodulin-1 (Homo sapiens) (UniProt P0DP23); assay: calcium-bound CALM1 binders on microarrays, profiling panel, artefact control for SMM control-protein annotation, biochemical, small-molecule microarray, Cy5-labelled CALM1, plus calcium (AID 1112); details: Cy5-CALM1 binding fluorescence, higher = more signal;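 note: score merges spot fluorescence with signal to noise from triplicate slides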
[16] = small-molecule microarray binders of probe aWnt5a, primary screen, biochemical, biotinylated probe, 635/667 nm fluorescence (AID 1113); details: higher = more signal;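 note: score merges 667 nm fluorescence intensity with signal-to-noise per printed feature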
[17] = small-molecule microarray binders of probe aShh, primary screen, biochemical, biotinylated probe, 635/667 nm fluorescence (AID 1114); details: higher = more signal;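 note: probe is biotin-labelled aShh protein from a stem cell growth factor screen; measures binding of labelled protein to compounds printed on the slide; score merges feature fluorescence at 667 nm with signal-to-noise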
[18] = small-molecule microarray binders of probe aNog, primary screen, biochemical, biotinylated probe, 635/667 nm fluorescence (AID 1115); details: higher = more signal;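 note: probe is biotinylated aNog protein used at 0.15 µg/mL for 1 h at 4 C; z-score combines 667 nm fluorescence of each spot with its signal to noise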
[19] = biological target: Torsin-1A-interacting protein 1 (Homo sapiens) (UniProt Q5JTV8); assay: LAP1 binders from COS7 cell lysate, primary screen, small-molecule microarray, 635/667 nm fluorescence (AID 1116); details: COS7-hLAP1 lysate binding, 635 nm fluorescence, higher = more signal
Sequence of Torsin-1A-interacting protein 1 (Homo sapiens) (Q5JTV8 whole entry, looked up): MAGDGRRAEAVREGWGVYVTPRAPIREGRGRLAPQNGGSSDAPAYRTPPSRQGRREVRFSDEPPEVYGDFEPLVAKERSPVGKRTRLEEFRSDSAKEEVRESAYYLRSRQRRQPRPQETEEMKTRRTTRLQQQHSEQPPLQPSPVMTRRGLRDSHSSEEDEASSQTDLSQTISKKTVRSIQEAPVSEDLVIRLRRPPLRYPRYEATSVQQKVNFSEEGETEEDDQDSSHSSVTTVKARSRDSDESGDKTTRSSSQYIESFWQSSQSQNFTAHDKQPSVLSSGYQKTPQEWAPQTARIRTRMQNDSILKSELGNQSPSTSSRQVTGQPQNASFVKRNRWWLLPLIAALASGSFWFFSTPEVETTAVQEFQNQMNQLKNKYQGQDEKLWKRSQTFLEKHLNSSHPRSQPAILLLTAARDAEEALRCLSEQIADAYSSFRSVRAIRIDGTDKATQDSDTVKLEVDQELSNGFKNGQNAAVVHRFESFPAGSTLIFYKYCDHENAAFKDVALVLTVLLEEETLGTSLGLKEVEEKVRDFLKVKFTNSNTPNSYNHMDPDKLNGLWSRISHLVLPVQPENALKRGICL

[20] = biological target: Alpha-bungarotoxin (Bungarus multicinctus) (UniProt P60615); assay: alpha-bungarotoxin binders on microarray, profiling panel, artefact control for SMM control protein annotation, biochemical, small-molecule microarray, Alexa647 label, 635/667 nm fluorescence (AID 1117); details: alpha-BTX-A647 binding fluorescence, higher = more signal
Sequence of Alpha-bungarotoxin (Bungarus multicinctus) (P60615 whole entry, looked up): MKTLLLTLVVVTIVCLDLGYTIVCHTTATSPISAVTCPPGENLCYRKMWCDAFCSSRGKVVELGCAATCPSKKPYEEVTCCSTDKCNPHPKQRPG

| SMILES | composite z-score [1] | composite z-score [2] | composite z-score [3] | z-score [4] | composite z-score [5] | composite z-score [6] | composite z-score [7] | composite z-score [8] | composite z-score [9] | composite z-score [10] | composite z-score [11] | z-score [12] | composite z-score [13] | composite z-score [14] | composite z-score [15] | composite z-score [16] | composite z-score [17] | composite z-score [18] | composite z-score [19] | composite z-score [20] |
| --- | --- | --- | --- | --- | --- | --- | --- | --- | --- | --- | --- | --- | --- | --- | --- | --- | --- | --- | --- | --- |
| O=C1[C@H]2[C@H]3[C@H](O)[C@H](O)CC(=NO[C@@H]4O[C@H](CO)[C@@H](O)[C@H](O)[C@H]4O)[C@H]3CC[C@H]2C(=O)N1C[C@@H]1CCCO1 | 0.323 | -0.273 | -0.344 | 0.0676 (inactive) | 0.0269 | -0.027 | 0.522 | 0.0553 | -0.0079 | -0.915 | -0.429 | -0.232 | 0.399 | -0.551 | -1.1 | -0.118 | -0.117 | -0.379 | -0.367 | -0.0473 |
| CCOC(=O)[C@H](CC(C)C)NC(=O)CCC1CC(OC(=O)NCc2ccc3c(c2)OCO3)CC2(CCCC(COC(=O)NCCc3ccccc3OC)O2)O1 (stereo not given in full) | 0.608 | -0.0877 | -0.497 | 0.0955 (inactive) | 0.533 | 1.27 | 0.461 | 1.01 | 0.434 | -0.344 | 1.31 | -0.621 | 0.613 | 0.618 | -0.375 | -0.298 | -0.0626 | -0.41 | 0.389 | 0.556 |
| COC(=O)CC=C[C@@H](C)[C@@H](C=NOC(C)CN1CCCCc2nc(C)c(C)cc21)OC (stereo not given in full) | 0.519 | -0.343 | -0.613 | 0.854 (inactive) | -0.285 | 0.959 | 0.686 | 0.975 | 1.33 | 1.19 | 1.04 | -1.23 | 1.11 | -0.452 | -1.05 | -0.1 | -0.138 | -0.619 | 0.449 | 0.143 |
| CCOC(=O)[C@H](CC(C)C)NC(=O)CCC1CC(OC(=O)NCCc2ccc(F)cc2)CC2(CCCC(COC(=O)NCc3cccc4ccccc34)O2)O1 (stereo not given in full) | 0.66 | -0.0464 | -0.224 | -1.61 (inactive) | 0.176 | 0.121 | 0.55 | 0.135 | 0.678 | -0.583 | 0.548 | -0.893 | 0.824 | 0.239 | -0.364 | -0.156 | -0.237 | -0.497 | 0.219 | 0.0466 |
| O=C1C2=CC[C@H]3C(=O)N(C4CCCCC4)C(=O)[C@H]3[C@H]2[C@H](O)[C@@H]2O[C@H]12 | -0.541 | -0.121 | -0.588 | 15.3 (active) | -0.246 | -1.31 | 0.0862 | -1.22 | 0.271 | -0.185 | -1.46 | -5.43 | -0.0026 | -0.883 | -0.828 | -0.206 | -0.282 | -0.307 | -0.11 | -0.635 |
| CCN1C(=O)[C@H]2[C@H]3[C@H](O)[C@H](O)CC(=NNC(=O)OCc4ccccc4)[C@H]3CC[C@H]2C1=O | -0.0508 | 0.0829 | 0.877 | -0.45 (inactive) | 0.186 | -0.493 | -0.198 | -0.0353 | -0.26 | 0.0251 | 0.663 | -0.0788 | 0.227 | -0.307 | -0.767 | -0.0459 | 0.0637 | -0.452 | 0.185 | 0.504 |
| CCOC(=O)[C@H](Cc1ccccc1)NC(=O)CCC1CC(OC(=O)NCc2cccc3ccccc23)CC2(CCCC(COC(=O)NCCc3ccc(Cl)cc3)O2)O1 (stereo not given in full) | 0.519 | -0.217 | -0.603 | -0.84 (inactive) | 0.718 | 0.24 | 0.104 | 0.588 | 0.621 | 0.145 | 1.02 | 0.246 | 0.366 | 1.14 | -0.369 | -0.0738 | -0.153 | 0.793 | 0.289 | 0.429 |
| CCc1cc2c(nc1CC)CCN(CCC(C)=NOCC[C@@H]1C=C[C@H](OC(C)=O)[C@@H](COC(C)=O)O1)C2 | 1.05 | 0.0092 | 0.343 | 0.192 (inactive) | -0.0488 | 0.459 | 0.789 | 0.332 | 0.301 | 1.29 | 1.11 | -0.879 | 0.879 | -0.307 | -1.2 | 0.0209 | -0.167 | -0.4 | 1.01 | 0.147 |
| C=C(C)C(=O)OC[C@H]1CN2[C@@H](CC[C@@H](C)[C@@H]2c2ccc(Br)cc2)C(=O)O1 | 0.789 | -0.366 | -0.264 | -0.286 (inactive) | 0.261 | 0.179 | 0.135 | -0.214 | 0.302 | 1.26 | 0.33 | 1.25 | 0.373 | -0.562 | -0.395 | -0.178 | -0.0553 | -0.353 | -0.273 | 0.534 |
| COC(=O)[C@@H]1CC[C@H](C)[C@@H](c2ccc(C)cc2)N1C(=O)c1ccc(C=NOC[C@@H](O)[C@H]2O[C@@H]3OC(C)(C)O[C@@H]3[C@H]2O)cc1 | 0.402 | 0.0861 | -0.357 | 0.569 (inactive) | 0.696 | 0.479 | 0.54 | 0.543 | 0.595 | 0.101 | 1.15 | -0.447 | 0.414 | 0.504 | -0.12 | -0.117 | -0.0709 | -0.168 | 0.555 | 0.776 |
| C[C@@H]1CC[C@H]2C(=O)OC(Cc3ccccc3)CN2[C@H]1c1ccc(Br)cc1 (stereo not given in full) | 0.413 | -0.193 | -0.312 | 0.264 (inactive) | 0.524 | 0.255 | 0.0012 | 0.141 | -0.0094 | 0.445 | 0.911 | 0.161 | 0.34 | -0.241 | -0.536 | -0.228 | -0.0146 | 0.105 | 0.781 | 0.599 |
